According to US20150152398, “Endoribonuclease and Methods of Use Thereof” (The Regents of the University of California, published 2015):

Target: T1, TtCas6A H37A (Thermus thermophilus HB8, H37A)
T1 chain: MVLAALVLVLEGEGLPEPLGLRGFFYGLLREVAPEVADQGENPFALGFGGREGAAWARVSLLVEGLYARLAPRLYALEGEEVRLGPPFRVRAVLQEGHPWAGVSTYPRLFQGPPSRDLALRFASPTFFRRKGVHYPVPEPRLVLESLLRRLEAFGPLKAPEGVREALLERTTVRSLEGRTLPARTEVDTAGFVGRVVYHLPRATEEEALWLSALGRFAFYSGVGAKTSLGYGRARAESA
Assay: EMSA; Kd in FIG. 24D only
Conditions: chain copies: 2 inferred; label: 5'-32P (EMSA); hairpin; ssRNA
From the text: FIG. 22 illustrates that TtCas6A and TtCas6B both cleave repeats R1 and R3 and retain their cleaved products. (A) Sequences and predicted secondary structures of T. thermophilus CRISPR repeats. Sites of cleavage are indicated with blue arrows. TtCas6e (TTHB192) cleaves repeat R2, while TtCas6A (TTHA0078) and TtCas6B (TTHB231) both cleave repeats R1 and R3. (B) Cleavage product binding affinities of TtCas6A and TtCas6B enzymes. Maltose binding protein (MBP)-fused TtCas6A or TtCas6B were bound to in 5′-radiolabelled, vitro transcribed R1 and R3 RNAs. Bound and unbound fractions were resolved by electrophoresis on a native polyacrylamide gel and visualized by phosphorimaging. The data for these and all subsequent binding assays were fit with standard binding isotherms (solid line). Error bars on each data point denote standard error of the mean (SEM) from three independent experiments. (C) Experiments to confirm single turnover. RNA cleavage assays were carried out at indicated protein:RNA ratios. RNA cleavage was monitored using denaturing polyacrylamide gel electrophoresis. The data from these and all subsequent endoribonuclease activity assays were fit with single exponential curves to yield first-order rate constants. (Top to bottom: FIG. 22A, SEQ ID NOs: 1, 2, 55).
To test the importance of the stem sequence for substrate RNA recognition by TtCas6A, a series of EMSAs was performed using R1 repeat-derived RNAs that carried single base pair substitutions (C-G→A-U). All mutant RNAs contained the complete 5′ segment and additional two nucleotides downstream of the cleavage site. Compared to the wild-type RNA, substitution of any of the four C-G base pairs in the stem led to about five-fold decrease in affinity (FIG. 24C). This is consistent with the observation that the lower three C-G base pairs are specifically read out by Arg129. The binding defect observed upon mutation of the closing (uppermost) base pair could be due to loss of stability of the stem-loop structure, which is determined by the closing base-pair (Serra et al, 1993). To further investigate the protein determinants of RNA binding, we tested the TtCas6A mutants H37A and R129A and performed binding assays using substrates R1 and R3 (FIG. 24D).

Row | Sequence | binding signal
1 | GUUGCAAACCUCGUUAGCCUCGUAGAGGAUUGAAAC | ~90 fold lower affinity than WT
2 | GUUGCAAGGGAUUGAGCCCCGUAAGGGGAUUGCGAC | ~70 fold lower affinity than WT
